# Measured values: the supplement of paper PMC4022240
# ± gives the standard deviation.
# T1: HaloTag-ATRX ADD domain (163-292)
# T1 chain: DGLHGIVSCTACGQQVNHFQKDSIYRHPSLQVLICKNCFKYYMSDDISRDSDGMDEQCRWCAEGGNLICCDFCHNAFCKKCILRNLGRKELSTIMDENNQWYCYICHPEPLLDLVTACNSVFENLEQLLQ
# Columns and labels:
# Test in all cases: peptide microarray binding signal (635 nm), min-max normalized on array (fraction of array maximum); higher = stronger binding
# Settings in all cases: peptide region: H3 30-42
# [1] = molecular target: T1, HaloTag-ATRX ADD domain (163-292)
# How it was run: (§1)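 Within each library, mean intensities of triplicate spots were min-max scaled to give the binding signal. The spots were histone 13-mer peptide–cellulose conjugates on nitrocellulose with a Cy3 tracer, blocked overnight at 4°C. They were then probed for 1 h at 4°C using biotin-labelled HaloTag reader fusions (10 nM to 1 μM) with streptavidin-Alexa Fluor 647 or rabbit histone antibodies (1:10,000 to 1:2,000) with anti-rabbit Alexa 647, and scanned at 635 nm for signal and 532 nm for misprints on an Axon GenePix 4000B.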
# [2] = molecular target: HaloTag-ING2 PHD (mouse Ing2 200-280)
# How it was run: as §1
# [3] = molecular target: anti-H3K4me3 antibody ab8580
# How it was run: as §1
# [4] = molecular target: anti-H3K9me3 antibody ab8898
# How it was run: as §1
# [5] = peptide modifications: H3T32ph H3K36ac, binder concentration: 1:2,000 dilution
# [6] = peptide modifications: H3T32ph H3K36ac, binder concentration: 1:10,000 dilution
# [7] = peptide modifications: H3T32ph H3K36me2, binder concentration: 1:2,000 dilution
# [8] = peptide modifications: H3T32ph H3K36me2, binder concentration: 1:10,000 dilution
# [9] = peptide modifications: H3K36me1 H3K37me2, binder concentration: 1:2,000 dilution
# [10] = peptide modifications: H3K36me1 H3K37me2, binder concentration: 1:10,000 dilution
# [11] = peptide modifications: H3K36me3, binder concentration: 1:2,000 dilution
# [12] = peptide modifications: H3K36me3, binder concentration: 1:10,000 dilution
# [13] = peptide modifications: H3K36me2, binder concentration: 1:2,000 dilution
# [14] = peptide modifications: H3K36me2, binder concentration: 1:10,000 dilution
# [15] = peptide modifications: H3T32ph H3K36me3, binder concentration: 1:2,000 dilution
# [16] = peptide modifications: H3T32ph H3K36me3, binder concentration: 1:10,000 dilution
# [17] = peptide modifications: H3K36me3 H3K37me2, binder concentration: 1:2,000 dilution
# [18] = peptide modifications: H3K36me3 H3K37me2, binder concentration: 1:10,000 dilution
# [19] = peptide modifications: H3K37me3, binder concentration: 1:2,000 dilution
# [20] = peptide modifications: H3K37me3, binder concentration: 1:10,000 dilution
# [21] = peptide modifications: H3K37me1, binder concentration: 1:2,000 dilution
# [22] = peptide modifications: H3K37me1, binder concentration: 1:10,000 dilution
# [23] = peptide modifications: H3K36me1 H3K37me3, binder concentration: 1:2,000 dilution
# [24] = peptide modifications: H3K36me1 H3K37me3, binder concentration: 1:10,000 dilution
binder,measurement,setting,value
PATGGVKKPHRYR [H3 30-42 P A Tph G G V Kac K P H R Y R],peptide microarray binding signal,"[1]; peptide modifications: H3T32ph H3K36ac, binder concentration: 50 nM",0.00502 ± 0.00015
same,peptide microarray binding signal,"[1]; peptide modifications: H3T32ph H3K36ac, binder concentration: 500 nM",0.0116 ± 0.0013
same,peptide microarray binding signal,"[2]; peptide modifications: H3T32ph H3K36ac, binder concentration: 10 nM",0.0123 ± 0.00025
same,peptide microarray binding signal,"[2]; peptide modifications: H3T32ph H3K36ac, binder concentration: 100 nM",0.023 ± 0.0019
same,peptide microarray binding signal,[3]; [5],0.00191 ± 0.00028
same,peptide microarray binding signal,[3]; [6],0.00257 ± 0.00023
same,peptide microarray binding signal,[4]; [5],0.00193 ± 0.00036
same,peptide microarray binding signal,[4]; [6],0.00167 ± 0.00013
PATGGVKKPHRYR [H3 30-42 P A Tph G G V Kme2 K P H R Y R],peptide microarray binding signal,"[1]; peptide modifications: H3T32ph H3K36me2, binder concentration: 50 nM",0.00313 ± 0.0002
same,peptide microarray binding signal,"[1]; peptide modifications: H3T32ph H3K36me2, binder concentration: 500 nM",0.00695 ± 0.00032
same,peptide microarray binding signal,"[2]; peptide modifications: H3T32ph H3K36me2, binder concentration: 10 nM",0.0113 ± 0.00095
same,peptide microarray binding signal,"[2]; peptide modifications: H3T32ph H3K36me2, binder concentration: 100 nM",0.0184 ± 0.00072
same,peptide microarray binding signal,[3]; [7],0.00266 ± 8.2e-05
same,peptide microarray binding signal,[3]; [8],0.00262 ± 0.00017
same,peptide microarray binding signal,[4]; [7],0.00142 ± 7.1e-05
same,peptide microarray binding signal,[4]; [8],0.00127 ± 1.3e-05
PATGGVKKPHRYR [H3 30-42 P A T G G V Kme Kme2 P H R Y R],peptide microarray binding signal,"[1]; peptide modifications: H3K36me1 H3K37me2, binder concentration: 50 nM",0.00241 ± 8.1e-05
same,peptide microarray binding signal,"[1]; peptide modifications: H3K36me1 H3K37me2, binder concentration: 500 nM",0.00529 ± 0.00037
same,peptide microarray binding signal,"[2]; peptide modifications: H3K36me1 H3K37me2, binder concentration: 10 nM",0.00442 ± 0.00037
same,peptide microarray binding signal,"[2]; peptide modifications: H3K36me1 H3K37me2, binder concentration: 100 nM",0.00709 ± 0.0016
same,peptide microarray binding signal,[3]; [9],0.000245 ± 5.2e-06
same,peptide microarray binding signal,[3]; [10],0.000571 ± 1.1e-05
same,peptide microarray binding signal,[4]; [9],0.00337 ± 0.0001
same,peptide microarray binding signal,[4]; [10],0.000865 ± 2.4e-05
PATGGVKKPHRYR [H3 30-42 P A T G G V Kme3 K P H R Y R],peptide microarray binding signal,"[1]; peptide modifications: H3K36me3, binder concentration: 50 nM",0.00574 ± 0.00018
same,peptide microarray binding signal,"[1]; peptide modifications: H3K36me3, binder concentration: 500 nM",0.007429 ± 7.1e-05
same,peptide microarray binding signal,"[2]; peptide modifications: H3K36me3, binder concentration: 10 nM",0.0195 ± 0.00025
same,peptide microarray binding signal,"[2]; peptide modifications: H3K36me3, binder concentration: 100 nM",0.02445 ± 0.00017
same,peptide microarray binding signal,[3]; [11],0.00383 ± 0.00027
same,peptide microarray binding signal,[3]; [12],0.00468 ± 0.00012
same,peptide microarray binding signal,[4]; [11],0.0031 ± 0.00028
same,peptide microarray binding signal,[4]; [12],0.00219
PATGGVKKPHRYR [H3 30-42 P A T G G V Kme2 K P H R Y R],peptide microarray binding signal,"[1]; peptide modifications: H3K36me2, binder concentration: 50 nM",0.00417 ± 0.0002
same,peptide microarray binding signal,"[1]; peptide modifications: H3K36me2, binder concentration: 500 nM",0.00919 ± 0.00057
same,peptide microarray binding signal,"[2]; peptide modifications: H3K36me2, binder concentration: 10 nM",0.0135 ± 0.0016
same,peptide microarray binding signal,"[2]; peptide modifications: H3K36me2, binder concentration: 100 nM",0.0203 ± 0.0023
same,peptide microarray binding signal,[3]; [13],0.0031 ± 0.00053
same,peptide microarray binding signal,[3]; [14],0.00377 ± 0.00013
same,peptide microarray binding signal,[4]; [13],0.00305 ± 0.00012
same,peptide microarray binding signal,[4]; [14],0.00271 ± 7.1e-05
PATGGVKKPHRYR [H3 30-42 P A Tph G G V Kme3 K P H R Y R],peptide microarray binding signal,"[1]; peptide modifications: H3T32ph H3K36me3, binder concentration: 50 nM",0.00426 ± 9.2e-05
same,peptide microarray binding signal,"[1]; peptide modifications: H3T32ph H3K36me3, binder concentration: 500 nM",0.00686 ± 0.00012
same,peptide microarray binding signal,"[2]; peptide modifications: H3T32ph H3K36me3, binder concentration: 10 nM",0.00925 ± 0.00068
same,peptide microarray binding signal,"[2]; peptide modifications: H3T32ph H3K36me3, binder concentration: 100 nM",0.0248 ± 0.0061
same,peptide microarray binding signal,[3]; [15],0.0335 ± 0.008
same,peptide microarray binding signal,[3]; [16],0.0116 ± 0.0022
same,peptide microarray binding signal,[4]; [15],0.0489 ± 0.013
same,peptide microarray binding signal,[4]; [16],0.0155 ± 0.0012
PATGGVKKPHRYR [H3 30-42 P A T G G V Kme3 Kme2 P H R Y R],peptide microarray binding signal,"[1]; peptide modifications: H3K36me3 H3K37me2, binder concentration: 50 nM",0.002539 ± 1.1e-05
same,peptide microarray binding signal,"[1]; peptide modifications: H3K36me3 H3K37me2, binder concentration: 500 nM",0.00462 ± 0.00097
same,peptide microarray binding signal,"[2]; peptide modifications: H3K36me3 H3K37me2, binder concentration: 10 nM",0.00471 ± 0.0004
same,peptide microarray binding signal,"[2]; peptide modifications: H3K36me3 H3K37me2, binder concentration: 100 nM",0.00347 ± 0.00061
same,peptide microarray binding signal,[3]; [17],0.00132 ± 0.00026
same,peptide microarray binding signal,[3]; [18],0.00805 ± 0.0039
same,peptide microarray binding signal,[4]; [17],0.00571 ± 0.0035
same,peptide microarray binding signal,[4]; [18],0.00363 ± 0.00092
PATGGVKKPHRYR [H3 30-42 P A T G G V K Kme3 P H R Y R],peptide microarray binding signal,"[1]; peptide modifications: H3K37me3, binder concentration: 50 nM",0.00621 ± 0.00029
same,peptide microarray binding signal,"[1]; peptide modifications: H3K37me3, binder concentration: 500 nM",0.00781 ± 0.00023
same,peptide microarray binding signal,"[2]; peptide modifications: H3K37me3, binder concentration: 10 nM",0.00949 ± 0.00038
same,peptide microarray binding signal,"[2]; peptide modifications: H3K37me3, binder concentration: 100 nM",0.0356 ± 0.036
same,peptide microarray binding signal,[3]; [19],0.00183 ± 9e-05
same,peptide microarray binding signal,[3]; [20],0.00234 ± 4.2e-05
same,peptide microarray binding signal,[4]; [19],0.00216 ± 0.00026
same,peptide microarray binding signal,[4]; [20],0.00185 ± 5.2e-05
PATGGVKKPHRYR [H3 30-42 P A T G G V K Kme P H R Y R],peptide microarray binding signal,"[1]; peptide modifications: H3K37me1, binder concentration: 50 nM",0.0106 ± 0.00056
same,peptide microarray binding signal,"[1]; peptide modifications: H3K37me1, binder concentration: 500 nM",0.0245 ± 0.0059
same,peptide microarray binding signal,"[2]; peptide modifications: H3K37me1, binder concentration: 10 nM",0.0491 ± 0.0011
same,peptide microarray binding signal,"[2]; peptide modifications: H3K37me1, binder concentration: 100 nM",0.0698 ± 0.0049
same,peptide microarray binding signal,[3]; [21],0.0068 ± 0.00068
same,peptide microarray binding signal,[3]; [22],0.00765 ± 0.00036
same,peptide microarray binding signal,[4]; [21],0.00234 ± 4.8e-05
same,peptide microarray binding signal,[4]; [22],0.00225 ± 5.4e-05
PATGGVKKPHRYR [H3 30-42 P A T G G V Kme Kme3 P H R Y R],peptide microarray binding signal,"[1]; peptide modifications: H3K36me1 H3K37me3, binder concentration: 50 nM",0.00135 ± 1.7e-05
same,peptide microarray binding signal,"[1]; peptide modifications: H3K36me1 H3K37me3, binder concentration: 500 nM",0.00229 ± 8.8e-05
same,peptide microarray binding signal,"[2]; peptide modifications: H3K36me1 H3K37me3, binder concentration: 10 nM",0.00203 ± 8.9e-05
same,peptide microarray binding signal,"[2]; peptide modifications: H3K36me1 H3K37me3, binder concentration: 100 nM",0.00191 ± 0.00013
same,peptide microarray binding signal,[3]; [23],0.000359 ± 2.1e-05
same,peptide microarray binding signal,[3]; [24],0.000514 ± 1.1e-05
same,peptide microarray binding signal,[4]; [23],0.0008 ± 8.7e-05
same,peptide microarray binding signal,[4]; [24],0.000807 ± 1.5e-05
